According to PubChem BioAssay AID1850 (Southern Research Specialized Biocontainment Screening …, 2009):
The whole screen tested about 310,000 compounds, of which about 1,000 (0.32%) were called active. A selection follows. Entries with a potency or affinity are not part of this list. Unmarked numbers belong to inactive results. The rule behind the calls is not given here.

Experiment: Inhibition of PhoP regulon, Salmonella typhi GFP reporter cells, confirmation, 4 h (AID 1850);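 note: 0% = induced wells with vehicle and 100% = uninduced wells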
Conditions: Salmonella Typhi PhoP-promoter GFP reporter, fluorescence, at 50 µM, stronger effect = higher value

Compound	inhibition
Cc1ccc(C(=O)NCC(C)NC(=O)c2ccc(C)c([N+](=O)[O-])c2)cc1[N+](=O)[O-] (centres undefined)	-3.75%
O=C1c2ccccc2NC(c2ccc(-c3cccc([N+](=O)[O-])c3)o2)N1O (centres undefined)	-4.04%
CCOC(=O)c1ccc(-c2ccc(C3Nc4ccccc4C(=O)N3O)o2)cc1 (centres undefined)	-7.99%
CCN1CCN(c2ccc(S(=O)(=O)N3CCCCC3)cc2NC(=O)c2ccccc2)CC1	-7.27%
CSC(=NS(=O)(=O)c1ccc(C)cc1)SC	2.62%
CCC(C)(C)NC(=O)CN(CC1CCCO1)C(=O)CCC(=O)Nc1nccs1 (centres undefined)	1.73%
CCOC(=O)C1CCN(c2cc3c(cc2NC(=O)c2ccccc2F)n(C)c(=O)n3C)CC1	-6.44%
CCN(CC)CCCNC(=O)c1c(O)c2cc(F)cc3c2n(c1=O)C(C)CC3 (centres undefined)	-12.5%
O=C(O)c1cn(-c2ccc(F)c(F)c2)c2c(F)c(F)c(F)c(F)c2c1=O	-8.9%
CCOC(=O)c1cn(CC2CC2)c2cc(F)c(F)cc2c1=O	-1.36%
CC1CCc2cc(F)cc3c(O)c(C(=O)NCCN(C)C)c(=O)n1c23 (centres undefined)	-11.2%
C[n+]1ccccc1/C=C/c1ccc(F)c(F)c1	-2.41%
N#Cc1ccccc1OCC(O)CS(=O)(=O)c1ccccc1 (centres undefined)	8.05%
Cc1ccc(NNC(=O)c2cc(C(C)(C)C)nn2Cc2ccccc2)cc1	1.12%
Cc1cc(C)cc(NS(=O)(=O)c2csc(C(N)=O)c2)c1	-4.13%
N#Cc1c(C(F)(F)F)cc(Cc2ccccc2)nc1SCC(=O)NCC(=O)O	-9.26%
Cc1ccc2oc(=O)c3cc(C(=O)NCCCN4CCc5ccccc5C4)sc3c2c1	-1.04%
Cc1c(OCC(=O)N[C@@H](Cc2c[nH]c3ccccc23)C(=O)O)ccc2c1oc(=O)c1ccccc12	4.69%
CCOC(=O)C1CCCN(C(=O)c2ccc3nc(-c4ccccc4)c(-c4ccccc4)nc3c2)C1 (centres undefined)	5.36%
CCCc1nc2sc(C(=O)OCC)c(N)c2c2c1COC(C)(C)C2	0.3%
O=C(CSc1nccc(=O)[nH]1)Nc1ccc(Br)c(Cl)c1	4.82%
CCN(CC)C(=O)CSc1nc(COc2ccccc2)nc2ccccc12	-0.33%
CC[C@H](C)[C@@H](CNC)NC[C@@H](Cc1ccc(O)cc1)NCC(C)(C)C	4.52%
CC[C@@H](C)[C@H](CN[C@H](CNC)[C@@H](C)O)NCCc1ccc(OC)cc1	4.36%

Compound	inhibition
O=C(O)CCCC(=O)NCCCCc1ccccc1	-10.7%
CCCCCSc1cc(OC)c(CCN)cc1OC	15.9%
CNCCc1ccc(OC)c(OC)c1	10.9%
COc1cc2ccc3c(CCN(C)C)cc(OC)c(OC)c3c2cc1OC	13.6%
CCCCCSc1cc(O)c(C(CNC)C(C)C)cc1OC (centres undefined)	-3.45%
CCCCCSc1cc(OC)c(CCN(C)C)cc1OC	11.2%
CCCCCCSc1cc(-c2nc3cc(C)ccn3c2NCCCC)ccc1OC	0.7%
Cc1ccccc1S(=O)Cc1ccc(C(=O)NC2CCN(Cc3ccccc3)CC2)o1 (centres undefined)	-1.02%
COCC1CCN(C(=O)C2CCC(=O)N(CCc3cccc(F)c3)C2)CC1 (centres undefined)	-0.82%
COc1cc(/C=N/N2CCN(c3ccc(Cl)cc3)CC2)cc(OC)c1OC(C)=O	-1.44%
CC(=O)N1CCN(c2ccc(NC(=O)c3cccc(Cl)c3)cc2)CC1	13.2%
O=C(CCS(=O)(=O)c1ccc(Cl)cc1)Nc1nc(-c2ccncc2)cs1	-19.9%
Cc1ccc(C(=O)Nc2ccccc2Sc2ccccc2)cc1	8.29%
Cc1ccc(C(=O)CC(=O)c2ccccc2)cc1	2.22%
Cc1cc(Nc2cccc(C(F)(F)F)c2)n2nc(C)nc2n1	2.14%
Brc1ccc2c(c1)C(C1=NCCN1)c1ccccc1CS2 (centres undefined)	-3.48%
Clc1ccc2c(c1)C(OC1CN3CCC1CC3)c1ccccc1CS2 (centres undefined)	-1.82%
COc1ccc(C(=O)NCCCOC(=O)c2ccc(OC)cc2)cc1	-6.57%
CCOC(=O)c1sc(=NC(=O)c2ccc(F)cc2)n(C)c1C	0.21%
Cc1cc(N2CCC(C)CC2)nc(-c2ccccc2O)n1	-7.47%
Cc1cc(N2CCN(C3CCCCC3)CC2)nc2cccc(O)c12	40.7%
CN(C)c1ccc(/C=N/NC(=O)c2cccc(C(=O)N/N=C/c3ccc(N(C)C)cc3)n2)cc1	-1.09%
COc1ccc(-c2ccc(=O)n(CC(=O)Nc3cccc(O)c3)n2)cc1OC	-4.09%
O=c1cc(CN2CCN(C/C=C/c3ccccc3)CC2)c2cc(O)c(-c3ccccc3)cc2o1	1.7%

Compound	inhibition
O=c1cc(CN2CCN(C/C=C/c3ccccc3)CC2)c2cc(O)ccc2o1	0.2%
COc1cc(C(=O)NCC(=O)OCC(=O)Nc2nnc(-c3ccccc3)o2)cc(OC)c1OC	1.32%
Cc1cc(C)n2nc(S(=O)(=O)NC(C)(C)C)nc2n1	-11.7%
COc1cccc(NS(=O)(=O)c2nc3nc(C)cc(C)n3n2)c1	5.81%
CCOc1cc2[nH]c(=O)n(CCCC(=O)NCc3ccco3)c(=O)c2cc1OCC	-5.99%
O=C(CNS(=O)(=O)/C=C/c1ccccc1)OC1CCOC1=O (centres undefined)	-7.99%
COc1ccc(C(C[N+](=O)[O-])n2nc(C)cc2C)cc1 (centres undefined)	3.95%
Cc1cc(C)n(C(C[N+](=O)[O-])c2ccc(Cl)cc2)n1 (centres undefined)	17.4%
O=C(NCCCc1ccncc1)C1CCC(=O)N(Cc2ccc(Cl)cc2)C1 (centres undefined)	2.99%
CC(C)(C)NC(=S)NNC(=O)[C@H]1C[C@@H]1c1ccccc1	-2.2%
CCCCCOC(=O)Cn1c(=O)oc2ccc(C)cc21	-6.52%
CN(C)C(=O)Oc1cccc(OCc2n(C)c3ccccc3[n+]2C)c1	-12.8%
CCCCOC(=O)Cn1c(=O)n(CC(=O)OCCCC)c2ccccc21	2.5%
CCCCCCCCCCOC(=O)Cn1c(COc2ccccc2)[n+](C)c2ccccc21	0.36%
CCCCCOC(=O)Cn1c(=O)oc2ccccc21	4.41%
CCCCOC(=O)Cn1c(=N)n(CCC)c2ccccc21	-6.14%
Cc1cccc(OCCCCn2c(CO)nc3ccccc32)c1	1.97%
CCCCOC(=O)Cn1c2ccc(OC)cc2c2nc3ccccc3nc21	-14.3%
C=C(C)Cn1c(SCC(=O)N/N=C/c2ccccc2)nc2ccccc2c1=O	2.73%
CCOC(=O)C1CCCN(C(=O)CSc2ccccc2)C1 (centres undefined)	0.88%
CC(C)(C)c1cc(NS(=O)(=O)c2cccs2)no1	2.79%
CC(C)NC(=O)C1CCCN(S(=O)(=O)c2cccc3nonc23)C1 (centres undefined)	5.72%
CSc1cnc2c(N)nc(N(C)C)nc2n1	-2.44%
CCOc1cc(NC(=O)C2CC2)c(OCC)cc1NC(=O)CCn1nnc2ccccc21	0.44%

Compound	inhibition
CCn1cc(CN2CCC(n3nccc3NC(=O)C3CCCC3)CC2)c(C)n1	-10.6%
Brc1ccc(-c2nnc(-c3ccco3)o2)cc1	7.53%
CN(C)C(=O)Oc1ccc(OCc2n(C)c3ccccc3[n+]2C)cc1	-10.3%
CCCCc1n(CC(=O)c2ccc(Cl)cc2)c2ccccc2[n+]1C	0.37%
Cc1nonc1OCCNCc1c(C(=O)N2CCCCCCC2)nc2ccc(Cl)cn12	0.8%
Cc1ccc(CN2CC(C(=O)Nc3cc(S(C)(=O)=O)ccc3Cl)CC2=O)cc1 (centres undefined)	-8.57%
CC1(C)Cc2cccc(OCC(=O)N3CCN(c4cccc(C(F)(F)F)c4)CC3)c2O1	7.47%
Cc1cc(C)c(OCCCNCc2ccccc2)c(Br)c1	13.8%
COCCCNCCCCOc1c(Cl)cc(C)cc1Br	1.04%
Cc1cc(Cl)cc(C)c1OCCNCc1ccccc1	-3.01%
Cc1cc(C)c(OCCNCc2ccccc2)c(C)c1	-8.25%
CCn1c(N2CCN(CC(=O)Nc3cccc(C)c3C)CC2)nc2ccccc21	-2.87%
Cc1cccc(NC(=O)CCNC(=O)c2ccco2)c1	-1.77%
CN(C)c1cnn(-c2ccccc2)c(=O)c1Cl	-7.8%
CC(C)(O)CC[C@H](OC(=O)c1ccccc1)[C@](C)(O)[C@H]1CC[C@@]2(O)C3=CC(=O)[C@@H]4C[C@@H](O)[C@H](O)C[C@]4(C)C3CC[C@]12C (some centres undefined)	4.63%
COc1ccc(C(C)NC(=O)Cc2ccc(Br)cc2)cc1 (centres undefined)	3.69%
CCOc1ccccc1NC(=O)c1cccc(NC(=O)C(C)C)c1	-6.67%
O=C1CC(N2C(=O)/C(=C/C=C/c3ccccc3)SC2=S)C(=O)N1c1ccccc1 (centres undefined)	-6.61%
O=C(O)CCN1C(=O)CC(N2C(=O)/C(=C/c3ccc(Cl)cc3)SC2=S)C1=O (centres undefined)	-12.1%
Cc1ccc(S(=O)(=O)NNC(=O)c2cnn(-c3ccccc3)c2C(F)(F)F)cc1	-1.38%
CC(C)(C)C(=O)Nc1ccccc1-c1nc2ccccc2[nH]c1=O	-6.56%
O=C(COc1ccccc1[N+](=O)[O-])Nc1ccc(N2CCN(C(=O)c3cccs3)CC2)cc1	7.91%
